Source: ChEMBL document CHEMBL3988442, “University of Dundee, Small-Polar-MMV Screening Library” (2021)
For some assays here: Potency and affinity values are given separately.

Tests used:
Set-up in all cases: scale not given: direction of the effect not stated beside the values
[1] = target: Protein translocase subunit SecA (Escherichia coli (strain K12)) (UniProt P10408); assay: Assay to Identify E. coli SecA ATPase Inhibitors; assay type: functional; settings: 30 µM
[2] = target: T1, Ubiquitin-activating enzyme e1, putative (Leishmania donovani (strain BPK282A1)) (UniProt E9BSI1); assay: Leishmania donovani Ubiquitin Activating Enzyme (LdE1); assay type: functional; settings: 30 µM
T1 sequence (whole entry): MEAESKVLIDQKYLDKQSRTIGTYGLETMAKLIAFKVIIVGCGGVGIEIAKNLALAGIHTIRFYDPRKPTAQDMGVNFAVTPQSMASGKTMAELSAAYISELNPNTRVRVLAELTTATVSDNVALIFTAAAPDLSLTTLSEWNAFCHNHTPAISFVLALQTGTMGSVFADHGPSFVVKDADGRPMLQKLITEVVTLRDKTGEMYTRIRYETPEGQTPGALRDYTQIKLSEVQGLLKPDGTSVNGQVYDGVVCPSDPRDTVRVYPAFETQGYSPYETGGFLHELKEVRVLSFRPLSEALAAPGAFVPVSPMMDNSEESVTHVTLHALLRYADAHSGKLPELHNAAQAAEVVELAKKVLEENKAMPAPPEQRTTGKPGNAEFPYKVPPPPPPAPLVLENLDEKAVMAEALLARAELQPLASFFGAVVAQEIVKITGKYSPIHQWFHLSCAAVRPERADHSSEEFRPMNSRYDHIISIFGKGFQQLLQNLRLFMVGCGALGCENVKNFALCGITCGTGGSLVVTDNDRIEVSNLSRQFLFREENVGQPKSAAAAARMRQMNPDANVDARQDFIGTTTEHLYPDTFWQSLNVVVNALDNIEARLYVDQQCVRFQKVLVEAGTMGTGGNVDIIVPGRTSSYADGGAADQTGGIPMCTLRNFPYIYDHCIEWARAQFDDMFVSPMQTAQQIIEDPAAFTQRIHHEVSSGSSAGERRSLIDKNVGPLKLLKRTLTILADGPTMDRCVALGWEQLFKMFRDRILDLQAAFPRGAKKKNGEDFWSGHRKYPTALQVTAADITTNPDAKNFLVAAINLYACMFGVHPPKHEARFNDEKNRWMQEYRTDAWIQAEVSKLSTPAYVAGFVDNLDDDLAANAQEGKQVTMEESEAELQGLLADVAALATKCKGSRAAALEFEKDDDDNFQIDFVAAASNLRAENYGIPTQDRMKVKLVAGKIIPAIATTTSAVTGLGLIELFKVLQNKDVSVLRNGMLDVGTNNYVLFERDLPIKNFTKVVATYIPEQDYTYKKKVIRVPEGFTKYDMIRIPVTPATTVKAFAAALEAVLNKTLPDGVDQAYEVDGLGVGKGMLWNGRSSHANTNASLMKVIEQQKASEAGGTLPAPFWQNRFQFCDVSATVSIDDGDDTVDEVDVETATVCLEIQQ

[3] = target: AMP-activated protein kinase, AMPK (Homo sapiens) (UniProt P54646+O43741+P54619+Q9UGJ0+Q9Y478+Q13131+Q9UGI9); assay: AMP-dependent Kinase enzyme assay. An in vitro enzyme assay that detects ADP turnover that is directly proportional to AMPK activity. This uses naive AMPK that is activated during the assay with MK-8722; assay type: functional; settings: 30 µM
[4] = target: Sialic acid-binding Ig-like lectin 9 (Homo sapiens) (UniProt Q9Y336); assay: Hs-Siglec9 ALPHAscreen SOP 20170721; settings: 10 µM
Sequence of Sialic acid-binding Ig-like lectin 9 (Homo sapiens) (Q9Y336 whole entry): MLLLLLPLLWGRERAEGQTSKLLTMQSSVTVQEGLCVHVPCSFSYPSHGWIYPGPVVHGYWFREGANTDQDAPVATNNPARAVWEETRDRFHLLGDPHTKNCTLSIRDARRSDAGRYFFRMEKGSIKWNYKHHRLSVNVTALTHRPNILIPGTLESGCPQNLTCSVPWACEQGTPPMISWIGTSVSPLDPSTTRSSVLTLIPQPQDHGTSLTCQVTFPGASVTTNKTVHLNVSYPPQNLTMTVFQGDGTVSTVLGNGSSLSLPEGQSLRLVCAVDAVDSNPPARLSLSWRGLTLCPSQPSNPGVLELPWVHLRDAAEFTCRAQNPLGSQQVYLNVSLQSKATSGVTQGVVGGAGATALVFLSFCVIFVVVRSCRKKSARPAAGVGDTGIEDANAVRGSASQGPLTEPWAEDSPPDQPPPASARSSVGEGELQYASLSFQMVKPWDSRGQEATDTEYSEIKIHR

Trypanosoma cruzi = assay: Trypanosoma cruzi phosphomannomutase and mannose-1-phosphate guanylyltransferase assay; assay type: functional; settings: 10 µM
[5] = target: T2, Arginase-2, mitochondrial (Homo sapiens) (UniProt P78540); assay: in vitro enzyme assay to detect the production of urea directly proportional to the activity of Arginase II; assay type: functional; settings: 33.3 µM; further: in the data most compounds retested in dose-response had high values
T2 sequence (whole entry): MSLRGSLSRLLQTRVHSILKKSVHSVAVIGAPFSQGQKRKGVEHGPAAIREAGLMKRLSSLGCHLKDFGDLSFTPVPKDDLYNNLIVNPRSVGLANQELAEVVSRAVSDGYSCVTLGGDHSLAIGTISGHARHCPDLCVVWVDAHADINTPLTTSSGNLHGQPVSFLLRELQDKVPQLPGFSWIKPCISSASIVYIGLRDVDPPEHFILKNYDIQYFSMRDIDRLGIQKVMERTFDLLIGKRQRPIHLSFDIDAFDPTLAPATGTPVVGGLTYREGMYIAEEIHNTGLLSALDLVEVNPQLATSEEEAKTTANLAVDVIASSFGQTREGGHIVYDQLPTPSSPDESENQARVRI

[6] = target: T3, Proteasome subunit beta (Trypanosoma cruzi) (UniProt O96673); assay: Trypanosoma cruzi proteasome chymotrypsin-like activity (TcProtChymo) assay.; further: in the data most compounds retested in dose-response had high values; assay type: functional; settings: 9.37 µM
T3 sequence (whole entry): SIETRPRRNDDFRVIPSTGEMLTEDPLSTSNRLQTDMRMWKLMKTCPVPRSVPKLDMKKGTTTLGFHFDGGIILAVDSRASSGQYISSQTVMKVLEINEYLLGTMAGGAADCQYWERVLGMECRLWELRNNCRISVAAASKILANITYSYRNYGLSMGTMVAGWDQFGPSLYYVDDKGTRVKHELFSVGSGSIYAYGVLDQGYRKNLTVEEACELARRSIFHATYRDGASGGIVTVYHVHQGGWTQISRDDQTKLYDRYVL

Homo sapiens = species on record: Homo sapiens; assay: To identify inhibition of the IFN signalling (Jak-Stat) pathway via expression of an eGFP reporter gene under the control of an IFN-stimulated response element (ISRE) containing MxA promoter.; assay type: functional; settings: 30 µM
[7] = target: T4, Tyrosyl-tRNA synthetase, putative (Trypanosoma cruzi (strain CL Brener)) (UniProt Q4DSP6); assay: Trypanosoma cruzi tyrosyl tRNA synthetase (TcYRS) _High Tyrosine SOP; assay type: functional; settings: 30 µM; further: in the data most compounds retested in dose-response had high values
T4 sequence (whole entry): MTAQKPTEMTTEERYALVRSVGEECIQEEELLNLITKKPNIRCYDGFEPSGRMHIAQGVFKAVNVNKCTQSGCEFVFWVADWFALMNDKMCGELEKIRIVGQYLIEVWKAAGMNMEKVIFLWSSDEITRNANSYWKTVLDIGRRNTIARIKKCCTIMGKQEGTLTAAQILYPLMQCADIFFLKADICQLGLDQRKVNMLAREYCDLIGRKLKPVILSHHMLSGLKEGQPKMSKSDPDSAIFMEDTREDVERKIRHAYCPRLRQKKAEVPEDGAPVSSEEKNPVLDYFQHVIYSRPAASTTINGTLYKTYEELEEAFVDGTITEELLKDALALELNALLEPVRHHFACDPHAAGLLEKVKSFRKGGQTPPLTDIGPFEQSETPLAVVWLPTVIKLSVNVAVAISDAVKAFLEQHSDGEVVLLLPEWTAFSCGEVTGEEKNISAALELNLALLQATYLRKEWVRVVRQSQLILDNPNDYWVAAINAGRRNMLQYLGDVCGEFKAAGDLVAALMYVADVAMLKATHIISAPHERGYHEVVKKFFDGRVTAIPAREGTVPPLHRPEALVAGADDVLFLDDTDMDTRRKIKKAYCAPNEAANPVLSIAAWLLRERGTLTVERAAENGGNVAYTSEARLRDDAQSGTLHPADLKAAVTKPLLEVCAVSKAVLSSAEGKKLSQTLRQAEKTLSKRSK

[8] = target: T4, Tyrosyl-tRNA synthetase, putative (Trypanosoma cruzi (strain CL Brener)); assay: Trypanosoma cruzi tyrosyl tRNA synthetase (TcYRS) SOP; assay type: functional; settings: 30 µM
[9] = target: Chromo domain-containing protein 1 (Saccharomyces cerevisiae (strain ATCC 204508 / S288c) (Baker's yeast)) (UniProt P32657); assay: ScCHD-1 Enzyme Inhibition Assay; assay type: functional; settings: 30 µM; further: in the data most compounds retested in dose-response had high values
Sequence of Chromo domain-containing protein 1 (Saccharomyces cerevisiae (strain ATCC 204508 / S288c) (Baker's yeast)) (P32657 whole entry, the tested form may be a part): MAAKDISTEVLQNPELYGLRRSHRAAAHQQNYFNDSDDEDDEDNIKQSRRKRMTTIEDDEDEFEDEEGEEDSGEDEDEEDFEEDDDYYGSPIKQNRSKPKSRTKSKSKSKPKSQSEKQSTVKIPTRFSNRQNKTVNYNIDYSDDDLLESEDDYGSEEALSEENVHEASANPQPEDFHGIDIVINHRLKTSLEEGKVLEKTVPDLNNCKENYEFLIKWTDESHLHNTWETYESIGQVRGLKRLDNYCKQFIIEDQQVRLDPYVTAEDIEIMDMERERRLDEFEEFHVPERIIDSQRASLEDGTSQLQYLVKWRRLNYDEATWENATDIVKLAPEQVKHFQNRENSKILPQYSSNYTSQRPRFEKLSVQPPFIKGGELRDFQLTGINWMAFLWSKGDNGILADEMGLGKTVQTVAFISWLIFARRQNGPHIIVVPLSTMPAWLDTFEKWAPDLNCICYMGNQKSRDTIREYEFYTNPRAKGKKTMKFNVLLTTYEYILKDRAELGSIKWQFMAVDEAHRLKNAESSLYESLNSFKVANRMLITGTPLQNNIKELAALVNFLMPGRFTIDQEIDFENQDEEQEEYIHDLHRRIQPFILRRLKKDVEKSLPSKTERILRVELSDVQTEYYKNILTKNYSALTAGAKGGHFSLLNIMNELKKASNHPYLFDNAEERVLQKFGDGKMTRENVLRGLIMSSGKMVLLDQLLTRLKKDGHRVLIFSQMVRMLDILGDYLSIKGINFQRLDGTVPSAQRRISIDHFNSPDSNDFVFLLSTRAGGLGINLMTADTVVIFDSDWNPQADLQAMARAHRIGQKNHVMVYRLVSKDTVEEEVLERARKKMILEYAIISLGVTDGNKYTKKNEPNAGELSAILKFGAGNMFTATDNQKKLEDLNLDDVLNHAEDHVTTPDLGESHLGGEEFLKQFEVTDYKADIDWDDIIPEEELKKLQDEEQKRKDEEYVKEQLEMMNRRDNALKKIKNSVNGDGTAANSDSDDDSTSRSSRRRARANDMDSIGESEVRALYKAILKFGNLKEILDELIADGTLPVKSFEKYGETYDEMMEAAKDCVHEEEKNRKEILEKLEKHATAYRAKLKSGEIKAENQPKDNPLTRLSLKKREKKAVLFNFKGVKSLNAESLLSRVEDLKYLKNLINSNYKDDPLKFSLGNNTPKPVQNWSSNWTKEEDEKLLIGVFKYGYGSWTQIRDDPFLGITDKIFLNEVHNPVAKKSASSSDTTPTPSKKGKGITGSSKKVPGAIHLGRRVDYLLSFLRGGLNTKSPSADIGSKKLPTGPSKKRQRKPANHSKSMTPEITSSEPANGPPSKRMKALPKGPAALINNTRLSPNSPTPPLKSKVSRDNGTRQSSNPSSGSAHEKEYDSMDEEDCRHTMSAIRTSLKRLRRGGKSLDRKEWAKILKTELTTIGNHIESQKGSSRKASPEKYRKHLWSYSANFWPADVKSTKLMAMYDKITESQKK

Sequence of Protein translocase subunit SecA (Escherichia coli (strain K12)) (P10408 whole entry): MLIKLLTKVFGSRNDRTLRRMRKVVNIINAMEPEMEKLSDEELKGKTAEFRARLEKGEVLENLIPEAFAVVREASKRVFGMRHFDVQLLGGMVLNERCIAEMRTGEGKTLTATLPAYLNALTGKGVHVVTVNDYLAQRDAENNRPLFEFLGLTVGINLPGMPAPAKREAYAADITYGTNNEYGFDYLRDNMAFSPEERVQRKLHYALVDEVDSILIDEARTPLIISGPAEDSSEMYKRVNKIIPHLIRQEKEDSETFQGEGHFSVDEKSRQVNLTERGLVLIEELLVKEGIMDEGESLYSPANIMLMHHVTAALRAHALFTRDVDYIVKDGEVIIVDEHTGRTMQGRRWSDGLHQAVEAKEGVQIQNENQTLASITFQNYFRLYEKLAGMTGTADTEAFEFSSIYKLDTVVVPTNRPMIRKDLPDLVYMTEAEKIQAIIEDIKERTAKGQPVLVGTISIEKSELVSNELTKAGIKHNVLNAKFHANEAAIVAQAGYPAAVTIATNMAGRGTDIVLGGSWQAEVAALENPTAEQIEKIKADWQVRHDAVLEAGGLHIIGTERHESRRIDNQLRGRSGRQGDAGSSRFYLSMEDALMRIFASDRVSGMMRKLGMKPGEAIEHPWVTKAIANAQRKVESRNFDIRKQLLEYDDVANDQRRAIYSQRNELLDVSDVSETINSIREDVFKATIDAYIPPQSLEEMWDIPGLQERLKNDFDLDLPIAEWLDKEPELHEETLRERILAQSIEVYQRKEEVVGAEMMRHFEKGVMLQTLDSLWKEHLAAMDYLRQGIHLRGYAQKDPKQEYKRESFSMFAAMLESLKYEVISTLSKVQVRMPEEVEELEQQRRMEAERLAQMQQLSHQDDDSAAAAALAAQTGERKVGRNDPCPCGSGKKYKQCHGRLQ

Row | Structure (SMILES) | Percent Effect [1] | Percent Effect [2] | Percent Effect [3] | Percent Effect [4] | Percent Effect (Trypanosoma cruzi) | Percent Effect [5] | Percent Effect [6] | Percent Effect (Homo sapiens) | Percent Effect [7] | Percent Effect [8] | Percent Effect [9]
1 | COc1ccc(S(=O)(=O)N2CCCC3(CCCN3S(C)(=O)=O)C2)cc1 (configuration not stated) | -2.95% | 10.8% | -2.61% | -2.37% | -8.31% | -2.73% | 12.3% | 7.81% | 0% | 8.64% | -3.67%
2 | COc1ccc(C(=O)NCCc2nnc3ccccn23)c(OC)c1 | -6.68% | 5.2% | 5.94% | -6.61% | -7.93% | -3.16% | 13.5% | 13% | 0% | 2.35% | -16.9%
3 | O=C(CCc1nc2cccnc2[nH]1)NCc1cccnc1 | -3.19% | 25.3% | -5.37% | 0.97% | 3.34% | -0.88% | 15.5% | 9.81% | 8.47% | 15.4% | -10.2%
4 | Cc1cccc(-c2nc(C)nn2CC(=O)NC2CCCC2)c1 | -5.38% | 23.4% | -6.06% | 8.2% | 6.93% | 3.2% | 18.6% | 5.48% | 9.71% | 26.8% | -9.1%
5 | CCc1nc(C2CCCN(C(=O)c3cccc4cn[nH]c34)C2)no1 (configuration not stated) | -7.64% | 5.41% | 1.19% | 7.35% | -6.41% | -2.77% | 6.64% | 19.4% | 2.97% | 1.22% | 3.58%
6 | Cc1noc2ncc(C(=O)NCC3CCN(C(C)C)C3)cc12 (configuration not stated) | -2.65% | 2.63% | 2.21% | 2.67% | -6.58% | 4.21% | 4.34% | 4.5% | -0.49% | 4.88% | 3.24%
7 | CC(C)Sc1ncccc1C(=O)NCc1ccc(CS(C)(=O)=O)cc1 | -4.04% | 13.9% | 0.323% | -3.32% | -1.74% | 4.09% | 18% | 18.1% | 4.17% | 5.06% | -15.6%
8 | Cc1nc(CN2C(=O)COC3(CCN(Cc4nccs4)CC3)C2C)cs1 (configuration not stated) | -1.57% | 0% | -5.34% | 5.68% | 4.56% | -4.39% | 2.48% | -3.19% | 6.25% | 13.6% | -5.58%
9 | CN1CCc2cc(C(CNS(=O)(=O)c3cccs3)N3CCCC3)ccc21 (configuration not stated) | -1.64% | 13% | 7.05% | -7.92% | -5.42% | -9.68% | 8.88% | 12.5% | 0% | 8.97% | -8.44%
10 | CC(C)c1nc(CN2CCCCC2)cs1 | -4.24% | -5.2% | 15.4% | 0.118% | -0.686% | -0.632% | -1.54% | 47.1% | -2.86% | -2.35% | 0.144%
11 | NCc1cnn(-c2ccccc2C(=O)NCCCn2ccnc2)c1 | -3.74% | 6.76% | 9.61% | -1.25% | -3.16% | -1.16% | 0.312% | 4.01% | 7.53% | 11.7% | -2.44%
12 | Cc1cnn(Cc2cc(F)ccc2F)c1NC(=O)NC1CC1 | -4.44% | 16% | -4.15% | 41.4% | 5.94% | 29.7% | 15.5% | 10.9% | -16.9% | 21% | -4.35%
13 | O=C([C@H]1CCCO1)N1CCCC2(CCN(Cc3ccncc3)C2=O)C1 (some centres not stated) | -1.19% | 10.4% | 3.88% | -8.92% | -7.79% | 7.1% | 11.3% | 31.4% | 3.17% | 6.41% | -8.64%
14 | Cc1nc(N2CCN(C(=O)c3ccsc3)CC2)c2cnn(C)c2n1 | -3.6% | 2.7% | -6.08% | 16.1% | 1.6% | -6.01% | 5.04% | 5.31% | 4.43% | 13.6% | -7.11%
15 | CCc1nc(C)c(C(=O)NCCNc2ncccn2)s1 | -4.61% | 15.8% | -1.87% | -4.05% | -2.52% | 0% | 2.28% | -2.51% | 9.36% | 16.1% | -3.7%
16 | COc1cccc(Cc2nnc(SC3CCOC3=O)o2)c1 (configuration not stated) | -4.53% | -2.67% | -9.71% | 15.1% | 2.04% | 0.521% | 5.41% | 5.46% | -4.92% | 8.64% | -2.72%
17 | CCc1ncc2c(n1)CN(Cc1nc(C)c(C)o1)CC2 | -3.48% | 2.74% | -53% | -5.63% | -1.76% | 6.82% | 9.94% | 10.1% | 5.38% | 10% | -5.18%
18 | O=C(Cn1cccn1)NCC1(c2ccccc2)CC1 | -4.9% | 2.6% | 0.192% | -7.24% | -2.25% | 2.74% | -1.86% | 23.2% | -0.952% | -2.35% | -6.03%
19 | CCN1CCN(C2CCN(Cc3nnc(C(C)(C)C)o3)CC2)C1=O | -4.08% | 13% | 7.53% | -0.00786% | 0.686% | 1.05% | 10.3% | 4.76% | 7.62% | 14.1% | -21.7%
20 | O=C1OCCN1CCOc1nc(-c2ccccc2Cl)no1 | -6.78% | 16.4% | -3.77% | 15.8% | 4.7% | 8.64% | 12.1% | 7.15% | 5.38% | 12.5% | -6.2%
21 | N#CC1(C(=O)Nc2ccc(OC(F)F)cc2)CCCC1 | -4.03% | 1.39% | 5.97% | -0.254% | 0.68% | 2.21% | 3.68% | -8.03% | 2.1% | 5.13% | -0.635%
22 | O=C(NC1CC1)N1CCc2ncnc(-c3ccncc3)c2CC1 | 5.45% | 10.7% | 17.6% | 1.38% | -6.37% | -55.4% | 12% | 4.1% | 2.08% | 25% | -4.64%
